In PubChem BioAssay (NCI) one finds growth inhibition data, which are given here for 8 compounds.

Compounds without any hit were thinned out: in the full panel of roughly 79,000, 15% have a hit. A number with no mark means an inactive call. Calls of active or inactive are those of the source. Cut-off read from the data, not from the text of the source: active = growth inhibition above about 70%; inactive = the rest.

The nature of experiment [1]: NCI Yeast Anticancer Drug Screen. Data for the rad50 strain (AID 155).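 Note: 0% = growth of vehicle-only cultures of the same strain.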 To be noted: S. cerevisiae rad50 strain growth inhibition, active compounds read high. An outline of the steps: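 A DNA repair-deficient yeast mutant serves as the test organism; compound-induced growth inhibition is calculated against vehicle-treated cells.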
Experiment [2] can be described thus: NCI Yeast Anticancer Drug Screen. Data for the mec2-1 strain (AID 157). To be noted: S. cerevisiae mec2-1 strain, active compounds read high. The essentials:
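Vehicle-treated cultures served as reference for growth inhibition of compound-exposed mec2-1 yeast.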

Experiment [3] in a line: NCI Yeast Anticancer Drug Screen. Data for the sgs1 mgt1 strain (AID 161).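 Note: 0% = growth of cultures given vehicle only.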 To be noted: S. cerevisiae sgs1 mgt1 strain, active compounds read high. An outline of the steps:
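Test agents were incubated with a DNA-repair-mutant yeast strain. Growth was then read and compared against vehicle-treated controls.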

Experiment [4] can be described thus: NCI Yeast Anticancer Drug Screen. Data for the cln2 rad14 strain (AID 165).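 Note: 0% = growth equal to vehicle treated cultures.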 To be noted: S. cerevisiae cln2 rad14 strain, active compounds read high. An outline of the steps: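 Each compound was tested on cln2 rad14 yeast. Inhibition of growth was calculated against vehicle-exposed controls.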
Experiment [5] is described as follows: NCI Yeast Anticancer Drug Screen. Data for the bub3 strain (AID 167). The following applies: S. cerevisiae bub3 mutant strain, active compounds read high. An outline of the steps: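 Inhibition values come from growth of compound-treated mutant yeast normalised to vehicle-treated controls.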
Experiment [6] can be described thus: NCI Yeast Anticancer Drug Screen. Data for the mlh1 rad18 strain (AID 175). The following applies: S. cerevisiae mlh1 rad18 strain growth inhibition, active compounds read high. An outline of the steps: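 Vehicle-treated cultures served as the reference for growth inhibition in a yeast strain carrying DNA damage repair alterations exposed to each compound.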
Where [7] appears, read: at 5.0 µM (retest, dose inferred, filed as 0.5).
Where [8] appears, read: at 50.0 µM (retest, dose inferred, filed as 5.0).

With `CCN(CC)C1CC(O[C@H]2C[C@](O)(C(=O)CO)Cc3c(O)c4c(c(O)c32)C(=O)c2c(OC)cccc2C4=O)OC(C)C1O` (some centres undefined), the growth inhibition in experiment [1] (setting [7]) is 98% (active); in experiment [1] (setting [8]), 98% (active); in experiment [1] (at 50.0 µM) it was 99.2% (active); in experiment [2] (setting [7]), 99% (active); in experiment [2] (setting [8]), 99% (active); in experiment [2] (at 50.0 µM), 99.3% (active). Further, the growth inhibition was 99% (active) in experiment [3] (setting [7]); 99% (active) in experiment [3] (setting [8]); 99.5% (active) in experiment [3] (at 50.0 µM); 97% (active) in experiment [4] (setting [7]); 98% (active) in experiment [4] (setting [8]); 98.8% (active) in experiment [4] (at 50.0 µM). Besides, the growth inhibition in experiment [5] (setting [7]) was 98% (active); in experiment [5] (setting [8]) it was 99% (active); in experiment [5] (at 50.0 µM), 99% (active); in experiment [6] (setting [7]), 98% (active); in experiment [6] (setting [8]) it was 96% (active); in experiment [6] (at 50.0 µM), 99.3% (active).

Consider `C[C@]12CC[C@H](OC(=O)COc3ccc(N(CCCl)CCCl)cc3)C[C@@H]1CC[C@@H]1[C@@H]2CC[C@]2(C)NC(=O)CC[C@@H]12`, for which the growth inhibition in experiment [1] (setting [7]) is 17%; in experiment [1] (setting [8]), 50%; in experiment [1] (at 50.0 µM), 70% (active); in experiment [2] (setting [7]), 7%; in experiment [2] (setting [8]) it was 11%; in experiment [2] (at 50.0 µM), 49.2%. Also, the growth inhibition is 19% in experiment [3] (setting [7]); 57% in experiment [3] (setting [8]); 19.1% in experiment [3] (at 50.0 µM); 17% in experiment [4] (setting [7]); 36% in experiment [4] (setting [8]); 5.4% in experiment [4] (at 50.0 µM). The growth inhibition in experiment [5] (setting [7]) is 22%; in experiment [5] (setting [8]), 59%; in experiment [5] (at 50.0 µM), 16.1%; in experiment [6] (setting [7]), 25%; in experiment [6] (setting [8]) it was 48%; in experiment [6] (at 50.0 µM) it was 8.2%.

With `Cc1ccc(S)cc1.[Pb]`, the growth inhibition in experiment [1] (setting [7]) is 0%; in experiment [1] (setting [8]), 30%; in experiment [1] (at 50.0 µM), 20.1%; in experiment [2] (setting [7]) it was 2%; in experiment [2] (setting [8]), 6%; in experiment [2] (at 50.0 µM), 43.1%. For the same compound, the growth inhibition is 3% in experiment [3] (setting [7]); 28% in experiment [3] (setting [8]); 44.5% in experiment [3] (at 50.0 µM); 5% in experiment [4] (setting [7]); 2% in experiment [4] (setting [8]); -1.55% in experiment [4] (at 50.0 µM). Also, the growth inhibition in experiment [5] (setting [7]) was 3%; in experiment [5] (setting [8]) it was 50%; in experiment [5] (at 50.0 µM) it was 95.9% (active); in experiment [6] (setting [7]) it was 0%; in experiment [6] (setting [8]), 13%; in experiment [6] (at 50.0 µM) it was 83.8% (active).

As for `CN(Cc1ccccc1)CC(O)c1ccc(Cl)cc1` (centres undefined), the growth inhibition in experiment [1] (setting [7]) is -4%; in experiment [1] (setting [8]) it was 38%; in experiment [1] (at 50.0 µM), 57.5%; in experiment [2] (setting [7]), -1%; in experiment [2] (setting [8]), 23%; in experiment [2] (at 50.0 µM), 0.75%. Moreover, the growth inhibition in experiment [3] (setting [7]) was 2%; in experiment [3] (setting [8]), 44%; in experiment [3] (at 50.0 µM), 58.6%; in experiment [4] (setting [7]), 3%; in experiment [4] (setting [8]), 25%; in experiment [4] (at 50.0 µM), 48.5%. Also, the growth inhibition in experiment [5] (setting [7]) is 2%; in experiment [5] (setting [8]), 41%; in experiment [5] (at 50.0 µM) it was 60.5%; in experiment [6] (setting [7]) it was 4%; in experiment [6] (setting [8]) it was 34%; in experiment [6] (at 50.0 µM), 34.5%.

For the compound `O=C(CI)c1ccc[nH]1`, the growth inhibition was 65% in experiment [1] (setting [7]); 99% (active) in experiment [1] (setting [8]); 99.3% (active) in experiment [1] (at 50.0 µM); 79% (active) in experiment [2] (setting [7]); 99% (active) in experiment [2] (setting [8]); 99.3% (active) in experiment [2] (at 50.0 µM). Moreover, the growth inhibition in experiment [3] (setting [7]) was 74% (active); in experiment [3] (setting [8]), 99% (active); in experiment [3] (at 50.0 µM) it was 99.5% (active); in experiment [4] (setting [7]), 96% (active); in experiment [4] (setting [8]) it was 99% (active); in experiment [4] (at 50.0 µM), 99.2% (active). Moreover, the growth inhibition in experiment [5] (setting [7]) is 97% (active); in experiment [5] (setting [8]), 97% (active); in experiment [5] (at 50.0 µM) it was 99.4% (active); in experiment [6] (setting [7]), 74% (active); in experiment [6] (setting [8]), 97% (active); in experiment [6] (at 50.0 µM) it was 99.3% (active).

For `COc1ccc(NP(=S)(Nc2ccc(OC)cc2)c2ccccc2)cc1`, the growth inhibition was 2% in experiment [1] (setting [7]); 54% in experiment [1] (setting [8]); 55% in experiment [1] (at 50.0 µM); -2% in experiment [2] (setting [7]); 57% in experiment [2] (setting [8]); 58.1% in experiment [2] (at 50.0 µM). In addition, the growth inhibition in experiment [3] (setting [7]) is 6%; in experiment [3] (setting [8]) it was 65%; in experiment [3] (at 50.0 µM), 49.6%; in experiment [4] (setting [7]) it was 3%; in experiment [4] (setting [8]) it was 51%; in experiment [4] (at 50.0 µM) it was 68.2%. Moreover, the growth inhibition in experiment [5] (setting [7]) is -1%; in experiment [5] (setting [8]), 78% (active); in experiment [5] (at 50.0 µM), 67.6%; in experiment [6] (setting [7]) it was 5%; in experiment [6] (setting [8]), 58%; in experiment [6] (at 50.0 µM) it was 28.9%.

Regarding `CCC[CH2][Sn]1([CH2]CCC)[O]CC(CN(C)Cc2ccccc2)[O]1` (centres undefined), the growth inhibition in experiment [1] (setting [7]) is 3%; in experiment [1] (setting [8]), 3%; in experiment [1] (at 50.0 µM) it was 88.7% (active); in experiment [2] (setting [7]), 12%; in experiment [2] (setting [8]) it was 12%; in experiment [2] (at 50.0 µM), 90.1% (active). In addition, the growth inhibition was -5% in experiment [3] (setting [7]); -5% in experiment [3] (setting [8]); 20.2% in experiment [3] (at 50.0 µM); -2% in experiment [4] (setting [7]); -2% in experiment [4] (setting [8]); 89.2% (active) in experiment [4] (at 50.0 µM). Moreover, the growth inhibition in experiment [5] (setting [7]) was -1%; in experiment [5] (setting [8]) it was -1%; in experiment [5] (at 50.0 µM) it was 87.5% (active); in experiment [6] (setting [7]), 0%; in experiment [6] (setting [8]) it was 0%; in experiment [6] (at 50.0 µM), 81.8% (active).

`O=C(C1C(c2ccccc2)N1C(c1ccccc1)c1ccccc1)C1C(c2ccccc2)N1C(c1ccccc1)c1ccccc1` (centres undefined): the growth inhibition in experiment [1] (setting [7]) is -3%; in experiment [1] (setting [8]), 50%; in experiment [1] (at 50.0 µM), 72.7% (active); in experiment [2] (setting [7]) it was 23%; in experiment [2] (setting [8]) it was 42%; in experiment [2] (at 50.0 µM), 54%. Moreover, the growth inhibition in experiment [3] (setting [7]) was -3%; in experiment [3] (setting [8]), 77% (active); in experiment [3] (at 50.0 µM), 58%; in experiment [4] (setting [7]) it was -17%; in experiment [4] (setting [8]), 6%; in experiment [4] (at 50.0 µM), 24%. The growth inhibition is -14% in experiment [5] (setting [7]); 56% in experiment [5] (setting [8]); 63.9% in experiment [5] (at 50.0 µM); 7% in experiment [6] (setting [7]); 80% (active) in experiment [6] (setting [8]); 90.2% (active) in experiment [6] (at 50.0 µM).
